“And” between values parts separate entries of the source, which are not always exact repeats. Equal entries are not always repeated. The source made the active and inactive calls. Rule for the calls: active = hit-call score of the fitted dose curve at least 0.9, where 1 is the maximum; inactive = score below 0.9.
Read-out: urokinase plasminogen activator (uPA), PLAU (gene 5328)
Test: BSK_KF3CT_uPA: BioMAP Diversity Plus: KF3CT Assay for urokinase plasminogen activator (uPA) Biomarker Activity (AID 2283075)
Details: primary human keratinocytes with fibroblasts; actives raise or lower the signal
Procedure: BSK_KF3CT is a cell-based, multiplexed-readout assay that uses keratinocytes and foreskin fibroblasts, a human skin primary cell co-culture, with measurements taken at 24 hours after chemical dosing in a 96-well plate.BSK_KF3CTA is an assay component measured in the BSK_KF3CT assay. It measures uPA antibody related to regulation of gene expression using ELISA technology.Data from the assay component BSK_KF3CTA was analyzed into 1 assay endpoint. This assay endpoint, BSK_KF3CTA, was analyzed with bidirectional fitting relative to DMSO as the negative control and baseline of activity. Using a type of binding reporter, gain or loss-of-signal activity can be used to understand changes in the signaling as they relate to the gene PLAU. Furthermore, this assay endpoint can be referred to as a primary readout, because this assay has produced multiple assay endpoints where this one serves a signaling function. To generalize the intended target to other relatable targets, this assay endpoint is annotated to the protease intended target family, where the subfamily is serine protease.
The levels of cell surface (or secreted, indicated by the prefix "s") biomarker endpoints were measured by ELISA. Overt cytotoxicity to cells in confluent adherent cultures (all systems other than the BT system) was assessed by measuring total protein levels using sulforhodamine B (SRB) staining in parallel cultures at the time of biomarker measurements, indicated as SRB endpoints. For proliferation assays for adherent cell types, individual cell types are cultured at sub-confluence and relative cell numbers quantified by SRB staining at time points optimized for each system (48 h: 3C and CASM3C systems; 72 h: BT and HDF3CGF systems; 96 h: SAg system). SRB was performed by staining cells with 0.1% SRB after fixation with 10% TCA and reading wells at 560 nm.Viability and proliferation of PBMC (T cells) was quantified by Alamar Blue reduction for the SAg and BT systems. For PBMC viability (referred to as PBMC Cytotoxicity within the assay endpoint names), cells were plated (75,000/well in a 96-well plate) and then chemical samples added for 1 h before addition of activators, SEB and TSST-1 (20 ng/mL final concentration each). Cells were incubated for 90 h. Then, Alamar Blue (20 uL/well) (Invitrogen, Cat DAL1100) was added for 6 h, and the plates were read with a fluorescence microplate reader at 546/580 nm (excitation/emission). For PBMC proliferation, cells were plated and activated as above but incubated for only 16 h prior to addition of Alamar Blue. Plates were read after 6 h.

Structure (SMILES)	outcome	AC50
FC(F)(F)C(F)(C(F)(F)F)C(F)(F)C(F)(F)CC1CO1 (stereo not given)	inactive	–
CCOc1ccc(C(C)(C)COCc2cccc(Oc3ccccc3)c2)cc1	inactive	–
CC(C)(C)OOC(C)(C)C	inactive	–
N#Cc1cc([N+](=O)[O-])ccc1N	inactive	–
CC(C)(C)c1ccc(O)cc1	inactive	–
COCCOCCO	inactive	–
C=CC(=O)OCC(CC)(COC(=O)C=C)COC(=O)C=C	–	3.11 µM (active)
c1cc2c3c(cccc3c1)CC2	inactive	–
c1ccc2c(c1)Nc1ccccc1S2	inactive	–
O=C(O)C(F)(F)OC(F)(F)C(F)(F)OC(F)(F)C(=O)O	inactive	–
Cc1ccc(N)cc1N	inactive	–
OCC1CO1 (stereo not given)	inactive	–
O=C(O)C(F)(OC(F)(F)C(F)(F)C(F)(F)F)C(F)(F)F (stereo not given)	inactive	–
c1ccc2c(c1)sc1ccccc12	inactive	–
[N-]=[N+]=[N-]	inactive	–
CC(C)Nc1ccc(Nc2ccccc2)cc1	–	31.6 µM (active)
O=C(O)C=CC(F)(C(F)(F)F)C(F)(F)F	inactive	–
CCCCc1ccccc1	inactive	–
NC(=O)C(F)(F)C(F)(F)F	inactive	–
COP(=O)(O)OC	inactive	–

Structure (SMILES)	outcome	AC50
CCOS(=O)(=O)OCC	inactive	–
O=[N+]([O-])c1ccccc1	inactive	–
CSC(C)(C)C=NO	inactive	–
O=P(Oc1ccccc1)(Oc1ccccc1)Oc1ccccc1	inactive	–
CCCN(CCC)c1c([N+](=O)[O-])cc(C(C)C)cc1[N+](=O)[O-]	inactive	–
ClC(Cl)(Cl)c1ccccc1	inactive	–
O=S(=O)(F)C(F)(F)C(F)(F)C(F)(F)C(F)(F)C(F)(F)C(F)(F)C(F)(F)C(F)(F)F	inactive	–
COP(=O)(CCC(=O)NCO)OC	inactive	–
O=c1ssc(Cl)c1Cl	–	5.59 µM (active)
CCOP(=S)(OCC)SCSc1ccc(Cl)cc1	–	0.0705 µM (active)
ClC(Cl)=C(c1ccc(Cl)cc1)c1ccccc1Cl	–	11.2 µM (active)
CC(O)C(F)(F)C(F)(F)F (stereo not given)	inactive	–
O=S1(=O)OCC2C(CO1)C1(Cl)C(Cl)=C(Cl)C2(Cl)C1(Cl)Cl (stereo not given)	inactive	–
CCN(CC)c1ccccc1	inactive	–
CC(Cl)(Cl)C(=O)O	inactive	–
c1ccc(OP(Oc2ccccc2)Oc2ccccc2)cc1	inactive	–
CCNc1nc(Cl)nc(NC(C)(C)C)n1	inactive	–
CCOC(=O)c1ccccc1C(=O)OCC	inactive	–
OCC(F)(F)OC(F)(F)C(F)(F)OC(F)(F)C(F)(F)OC(F)(F)F	–	45.7 µM (active) and 45.1 µM (active)
Cc1ccc([N+](=O)[O-])cc1C	inactive	–

From PubChem BioAssay (EPA / NIEHS)
